MazF activator: MazEF (E. coli) toxin RNase activation; FAM/BHQ RNA-DNA oligo cleavage fluorescence, 5 h; activation, % at 20 µM; 350,000 tested, 0.32% active; AID 504720; in the data active means activation above about 50%
Target sequence (P0AE70 whole entry, looked up): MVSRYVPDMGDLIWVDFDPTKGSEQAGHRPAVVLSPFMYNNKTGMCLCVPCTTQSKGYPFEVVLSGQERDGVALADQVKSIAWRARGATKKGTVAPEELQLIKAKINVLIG
TcdB GH inh: inhibitors of Clostridioides difficile toxin B glycohydrolase; P18177; TcdB glycohydrolase enzymatic assay, plate reader; inhibition, % at 9.99 µM; 350,000 tested, 0.24% active; AID 652162; in the data active means inhibition above about 10%
UGM FP inh: blocks M. tuberculosis UGM enzyme. P9WIQ1. purified UGM, fluorescence polarization probe displacement. inhibition, % at 10 µM. 320,000 tested, 0.06% active; in the data active means inhibition above about 10%, passing the limit was not always enough
Mtb bLac sens: beta-lactam sensitization of Mtb H37Rv; 330,000 tested, 0.27% active; AID 434955; inhibition, % at 25 µM; M. tuberculosis H37Rv growth with meropenem, percent inhibition;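 further: growth measured after seven days incubation then overnight dye step; 0% = bacteria only wells and 100% = bacteria with antibiotic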
RecA intein inh: Mtb RecA intein splicing inhibition | P9WHJ3 | cell-free RecA intein splicing, fluorescence | 290,000 tested, 0.75% active | inhibition, % (no concentration beside the values); in the data active means inhibition above about 30%;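 further: 0% = vehicle wells and 100% = reference inhibitor control wells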
Rv3671c inh: inhibitors of M. tuberculosis serine protease Rv3671c; inhibition, % at 5.96 µM; 320,000 tested, 0.048% active; P9WHR9; AID 2606; in the data active means inhibition above about 38%;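 further: extracellular domain of Rv3671c used as enzyme; 0% = enzyme with DMSO and 100% = no enzyme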
GFP chromophore: counter-screen GFP chromophore formation inhibition; cell-free GFP chromophore formation, fluorescence; shares compounds with RecA intein inh; AID 434968; EC50, µM; 2,100 tested, 83% active
* marks the source's active call; other numbers are inactive results; x = no result shown. Rows were chosen to be rich in hits. Some 0.97% of all compounds tested hit in one or more screens of this group. Unless noted, how the calls were made is not given here.

SMILES	MazF activator	TcdB GH inh	UGM FP inh	Mtb bLac sens	RecA intein inh	Rv3671c inh	GFP chromophore
O=S(=O)(c1ccc(Cl)c(Cl)c1)c1snnc1-c1ccccc1	-1	x	x	x	80*	x	1.3*
O=C(C1CCC1)N1CC(=O)N2[C@H](CO)[C@@H](c3ccc(-c4ccccc4F)cc3)[C@@H]2C1	x	1	x	x	x	x	x
Nc1c(Cl)ncnc1NCc1cccnc1	-1	2	6	-2	-2	-5	x
CCC(=O)c1ccc2c(c1)OCCO2	3	-1	2	0	1	-5	x
CCCc1c(C(=O)NNc2cccc(Cl)c2)cnn1-c1ccccc1	-4	-2	0	93	32*	-5	>38
CCCn1c(CC)nc([N+](=O)[O-])c1S(=O)(=O)c1ccccc1	-2	x	2	97	46*	-7	>38
CCCNC(=O)N1CCC2(CC1)CN(Cc1ccccn1)[C@@H](CO)c1c2c2ccc(OC)cc2n1C	x	1	x	x	x	x	x
COc1ccc(N=Nc2nc3cc(Br)c(Br)cc3n2C)c(OC)c1	-202	x	34*	68	x	16	x
CS(=O)(=O)Nc1ccc2c(c1)[C@H]1C[C@H](CC(=O)O)O[C@H](CO)[C@H]1O2	x	-1	x	x	x	x	x
N#C/C(=C\C=C\c1ccccc1[N+](=O)[O-])C(=O)NC1CCCCC1	-3	x	0	65	-5	7	x
COc1ccc(C(=O)Nc2ccc(O)c3ccccc23)cc1OC	1	-14	-1	-7	98*	-4	15*
Cc1cc(C)n(-c2ncc3c(n2)N(CCO)CCOC3=O)n1	6	0	1	7	-2	-3	x
COc1ccc(N(C(=O)CCl)C(C(=O)NC2CCCCC2)c2cccnc2)cc1 (configuration not stated)	18	x	-3	4	75*	-5	11*
CCOc1cc(C(c2c(C)[nH][nH]c2=O)c2c(C)[nH][nH]c2=O)cc([N+](=O)[O-])c1O	-8	-1	-1	8	97*	-5	0.45*
CCc1ccc(Nc2n[n+](-c3ccccc3)c(-c3c(Cl)cccc3Cl)s2)cc1	2	1	2	100	49*	12	16*
O=C(CCN1C(=O)/C(=C/c2cccs2)SC1=S)Nc1ccc(C(=O)O)c(O)c1	6	1	0	56	44*	-14	31*
Cc1cc(N)n(-c2ccc([N+](=O)[O-])cc2)n1	-16	-8	-1	2	1	3	x
CC(C)NC(=O)N1C[C@H]2[C@@H](c3ccccc31)[C@H](CO)N2Cc1ccccn1	x	1	x	x	x	x	x
CO[C@H]1CN(C)C(=O)c2cc(NC(=O)C3CCCC3)ccc2OC[C@@H](C)N(CC2CC2)C[C@@H]1C	x	-1	x	x	x	x	x
CCCCNC(=O)Cn1nc(Cc2ccncc2)c2ccccc2c1=O	12	1	-3	-4	4	-14	x
O=C(C[C@H]1CC[C@@H]2[C@H](COC[C@@H](O)CN2C(=O)c2ccncc2)O1)NCc1ccc(-c2ccccc2)cc1	x	1	x	x	x	x	x
CCOC(=O)Cc1[nH]nc2c1C(c1cccc(OC)c1OC)C(C#N)=C(N)O2 (configuration not stated)	3	x	0	-3	45*	0	>38
O=C(O)CSc1cc(NS(=O)(=O)c2ccc(Br)cc2)c2ccccc2c1O	-33	-2	2	8	97*	-145	0.68*
C[C@H](CO)N1C[C@H](C)[C@@H](CN(C)CC2CC2)Oc2ccc(NS(=O)(=O)c3ccccc3)cc2C1=O	x	-2	x	x	x	x	x
COc1ccc(N/N=C(\C#N)C(=N)N2CCCCC2)cc1	0	3	-2	36	2	13	x
Cc1ccc(C=C2C(Cl)=C(Cl)C(Cl)=C2Cl)cc1	-15	x	-3	99	31*	4	x

Assay outcomes as filed in PubChem BioAssay.
